The values that follow come from PubChem BioAssay AID1063 (University of Pittsburgh Molecular Library Screening Center, 2008).

In all, about 200,000 compounds went through this assay and about 18,000 (9%) were called active. The sample holds actives, similar compounds and a random draw of the others, so the mix is not that of the screen. Rule as the data show it: active = inhibition above about 50%; inactive = the rest.

The test is described as follows: Leishmania major promastigote growth inhibition, primary screen (AID 1063).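 Also: promastigotes grown with compound for 44 hours at 28 °C.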 To be noted: Leishmania major promastigotes, resazurin fluorescence viability; at 10 µM; stronger effect = higher value. Background: Alamar Blue is a resazurin reagent that responds to reducing activity.
For the compound `C1CC1Cc1noc(CN2CCN(CC3CC3)CC2)n1`, the inhibition (as a rule, the relative decrease from the control value, in per cent) is 15.8% (inactive).

For `C/C=C/c1ccc(OCCCCN2CCC(C)CC2)c(OC)c1`, the inhibition was 95.6% (active).

Take `Fc1cccc(CSc2nnc3ccc(-c4ccncc4)nn23)c1`: the inhibition was 10.7% (inactive).

With `CC(=O)c1cc(C#N)c(N2CC(C)OC(C)C2)nc1C` (centres undefined), the inhibition is -0.03% (inactive).

For the compound `CNC(=O)c1ccsc1NC(=O)c1ccc(S(=O)(=O)N2CCOCC2)cc1`, the inhibition is 12.3% (inactive).

As to `CN(C)CCN=c1cc(-c2ccccc2)oc2ccc(Cl)cc12`, the inhibition was 63% (active).

Turning to `COC(=O)C1=CN(Cc2ccc(OC)c(OC)c2)C=C(C(=O)OC)C1c1cccs1`, the inhibition is 100% (active).

Regarding `Cc1ccnc(NC(=O)c2ccco2)n1`, the inhibition is -6.16% (inactive).

As for `Cc1ccnc(Nc2nc3ccccc3s2)n1`, the inhibition is 11.8% (inactive).

As to `N=C(N)SCc1cccc2ccccc12`, the inhibition was 5.8% (inactive).

Turning to `COCC(C)n1c(SCc2ccc(C(=O)OC)o2)nc2ccccc2c1=O` (centres undefined), the inhibition is 89% (active).

Consider `O=C(NCc1ccc(F)cc1)C(c1ccccc1)N(C(=O)c1csnn1)C1CC1` (centres undefined), for which the inhibition was -1.88% (inactive).

Consider `CC1CCC(NC(=O)C2c3ccccc3C(=O)N2Cc2ccc3c(c2)OCO3)CC1` (centres undefined), for which the inhibition was 14.7% (inactive).

Consider `COc1ccc(C2=NO[C@@H]3C(=O)N(Cc4ccccc4)C(=O)[C@H]23)cc1OC`, for which the inhibition is -2.75% (inactive).

For `COc1ccccc1CNC(=O)C1Cc2ccccc2C(=O)O1` (centres undefined), the inhibition was -1.31% (inactive).

Consider `C=CCNC(=O)/C(=C\c1cccc([N+](=O)[O-])c1)NC(=O)c1ccccc1`, for which the inhibition is -2.62% (inactive).

Turning to `N#Cc1ccc(C(c2nnnn2CCc2ccccc2)N2CCCCCC2)cc1` (centres undefined), the inhibition is 16.3% (inactive).

Consider `OCC1(CCc2ccccc2)CCN(Cc2ccc3nsnc3c2)CC1`, for which the inhibition is 88.2% (active).

For the compound `CCOc1ccc2nc(SC(CC)C(=O)Nc3cc(C)on3)sc2c1` (centres undefined), the inhibition was 6.15% (inactive).

Consider `Cc1cc(C(=O)CCl)c(C)n1CC1COc2ccccc2O1` (centres undefined), for which the inhibition was 101% (active).

Regarding `COc1ccc(C[C@H]2CN3C(=NC[C@H]3C)N2CCNC(=O)CCC2CCCCC2)cc1`, the inhibition is 31.8% (inactive).

`CCN1CCN(C(=O)c2ccc(CN(c3ccc(C)c(C)c3)S(C)(=O)=O)cc2)CC1`: the inhibition was 3.09% (inactive).

For `CCn1cc(C(=O)NCC2CCCO2)c(=O)c2cc(S(=O)(=O)N3CCCCC3)ccc21` (centres undefined), the inhibition is 10.9% (inactive).

Consider `Cc1nn(CC(=O)Nc2ccc(C#N)cc2)c(C)c1[N+](=O)[O-]`, for which the inhibition was -6.73% (inactive).

On to `O=C1CCCC2=C1C(c1cccs1)CC(=O)N2c1ccc(F)cc1` (centres undefined), for which the inhibition was 4.07% (inactive).

As to `CCc1nnc(NC(=O)CCN(c2ccc(C)cc2)S(=O)(=O)c2ccccc2)s1`, the inhibition is 71.3% (active).

With `NC(=O)c1ccccc1N(Cc1ccccc1)S(=O)(=O)c1ccccc1`, the inhibition was 2.81% (inactive).

Turning to `COc1ccc(C(=O)Nc2ccc(-n3nncc3C(C)(C)C)cc2)cc1`, the inhibition was -0.36% (inactive).

For the compound `N#Cc1ncc(C(F)(F)F)cc1Oc1cccnc1`, the inhibition is -5.89% (inactive).

In the case of `O=C(NC(=S)Nc1cccc(-c2ccc(CO)o2)c1)c1cccs1`, the inhibition was -1.96% (inactive).

Regarding `CN(c1ccc(OCC(=O)OCC(=O)Nc2cccc([N+](=O)[O-])c2)cc1)S(=O)(=O)c1ccc(F)cc1`, the inhibition is -5.95% (inactive).

For `O=C(O)CCN(Cc1ccccc1)S(=O)(=O)c1c(Cl)cccc1Cl`, the inhibition was -2.19% (inactive).

Take `C/C(=N\N)c1c(-c2ccccc2)c2cc(Br)ccc2[nH]c1=O`: the inhibition was -1.92% (inactive).

Consider `CCC(=O)/C=C1\Sc2ccccc2N1CC`, for which the inhibition was 3.43% (inactive).

For the compound `Cc1nc(-c2ccccc2)sc1C(=O)/C=C/N(C)C`, the inhibition was -7.03% (inactive).

Consider `CCOc1ccc2[nH]c(=O)c(C(c3nnnn3CCOC)N3CCOCC3)cc2c1` (centres undefined), for which the inhibition is -4.07% (inactive).

Regarding `CCSC1=NCCN1S(=O)(=O)c1ccc(F)cc1`, the inhibition is -0.73% (inactive).

Take `Cc1cc(C)cc(N(CC(=O)NCCSCc2ccco2)S(C)(=O)=O)c1`: the inhibition was -4.83% (inactive).

Turning to `COc1cc(OC)c(C(=O)Nc2ccc(N(C)C)cc2)cc1OC`, the inhibition is 3.39% (inactive).

As to `O=C(c1cccnc1)N(c1cc2sc(=O)oc2c2ccccc12)S(=O)(=O)c1ccccc1`, the inhibition is 99.2% (active).

Turning to `Cn1nc(-c2ccccc2)c(CO)c1Sc1ccccc1`, the inhibition is 18.3% (inactive).

Take `Nn1cnnc1N/N=C/c1cc([N+](=O)[O-])c(Cl)cc1Cl`: the inhibition was 64.3% (active).

Regarding `CCOc1cccc(NC(=O)C2CCCN(S(=O)(=O)c3ccc(OC)cc3)C2)c1` (centres undefined), the inhibition was 30.8% (inactive).

On to `COCC1CCCN(Cc2nc(-c3ccc4c(c3)OCO4)no2)C1` (centres undefined), for which the inhibition was 0.34% (inactive).

On to `O=C(C1CCN(S(=O)(=O)c2ccc(Br)s2)CC1)N1CCN(C2CCCCC2)CC1`, for which the inhibition is 59.6% (active).

With `CCOCCCN(C(=O)Cn1nnc(-c2ccc(OC)c(OC)c2)n1)C(CC)C(=O)NC1CCCC1` (centres undefined), the inhibition was -1.34% (inactive).

As for `Cc1coc(C)c1C(=O)CC1(O)C(=O)N(C)c2ccc(Cl)cc21` (centres undefined), the inhibition was 1.6% (inactive).

`CCc1cccc(NC(=O)CCNS(=O)(=O)c2cccc3nonc23)c1`: the inhibition is -7.76% (inactive).

For the compound `CC(N=Cc1nc(-c2ccccc2)oc1O)c1ccccc1` (centres undefined), the inhibition is -1.28% (inactive).

Consider `CCCNC(=O)NC(=O)COC(=O)CC(NC(N)=O)c1ccc(Cl)cc1` (centres undefined), for which the inhibition was 56.2% (active).

With `CCc1nccn1S(=O)(=O)c1cccc([N+](=O)[O-])c1`, the inhibition is 33.6% (inactive).

For the compound `C=CCCC(=O)Nc1nc(C)c(-c2csc(Nc3ccc(Cl)cc3)n2)s1`, the inhibition is 40.7% (inactive).

For `COCCNC(=O)C(OC(=O)c1cccs1)c1ccc(F)cc1` (centres undefined), the inhibition is -3.33% (inactive).

For the compound `Cc1ccc(-c2cc(C(F)(F)F)n3nc(C(=O)N4CCCC4)cc3n2)cc1`, the inhibition was 2.83% (inactive).

In the case of `CCOC(=O)CSc1nc2c(c(=O)n(C)c(=O)n2C)n1Cc1ccccc1F`, the inhibition was -9.26% (inactive).

As to `C(=N/Nc1cc(N2CCOCC2)nc(N2CCOCC2)n1)/c1ccccc1`, the inhibition was -1.17% (inactive).

`CCOc1ccc2nc(NC(=O)c3cc([N+](=O)[O-])ccc3N3CCOCC3)sc2c1`: the inhibition was 96% (active).

Turning to `COc1cccc(CC2(CO)CCCN(CC3=Cc4cc(OC)ccc4OC3)C2)c1` (centres undefined), the inhibition was -1.53% (inactive).

`Cc1ccc(S(=O)(=O)NCCC(=O)Nc2ccc(C)c(Cl)c2)cc1C`: the inhibition was 4.01% (inactive).

For `O=C(CCCN1C(=O)/C(=C\c2ccco2)SC1=S)Nc1cccc2ccccc12`, the inhibition was 30.1% (inactive).

As for `CSc1ccc(/C=N\NC(=O)CC(=O)NC(C)C)cc1`, the inhibition is 3.48% (inactive).

Take `c1ccc(CC2CCN(c3nc4ccccc4n4cnnc34)CC2)cc1`: the inhibition was 64.6% (active).

`O=C(NCc1ccco1)C1CCCN(S(=O)(=O)c2ccccc2)C1` (centres undefined): the inhibition is -0.05% (inactive).

`COC(c1ccccc1)c1nnc(CCC(=O)N2CCN(CCOc3ccccc3)CC2)o1` (centres undefined): the inhibition was -4.38% (inactive).
